HEK293 tox: cytotoxicity counter-screen for GLP-1 receptor inverse agonists; HEK293 cAMP-luciferase reporter cells, luminescence, 24 h; Potency, µM (top dose mostly 38.3 µM), usual class: inhibitors; 0.13% of 410,000 active; AID 624418;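 further: loss of luciferase light is scored as toxicity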
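Seeding density was 200 cells/uL; after overnight-length (12 h) culture, 23 nL compounds went on for 24 h at 37 °C. Readout used a luciferase detection reagent, luminescence taken after 12 min at room temperature.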
Mito fusion act: mitochondrial division inhibition or fusion activation; S. cerevisiae fusion-defective mutant growth rescue, CellTiterGlo 48 h; Potency, µM (doses to about 46.1 µM), most hits filed as activators; 0.23% of 320,000 active; further: nearly all actives have a fitted effect of over 45% in size
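Compounds are tested for their ability to restore growth of mitochondrial fusion-defective yeast strains at non-permissive 37C in YPEG medium over 48 hours. Viability is quantified by luciferase luminescence.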
BRCA1 expr up: increases BRCA1 expression | MCF7-BRCA1-FFLuc reporter, luminescence, 48 h; response scale: scaled: vehicle 0%, 10 µM genistein 100% | Potency, µM (doses to about 46.1 µM), usual class: activators | 1.1% of 380,000 active; further: nearly all actives have a fitted effect of over 80% in size
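MCF7-BRCA1-FFLuc cells, 2000/well in phenol-red-free MEM, attached 2 h then treated 48 h at 37 C. Luciferase luminescence read 15 min after reagent; normalized to genistein maximum activation (10microM) and DMSO, concentration-response fitted.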
GLP1R ag: GLP-1 receptor (human) agonism | HEK293 GLP-1R CRE-luciferase, luminescence, 4-6 h; cells express a hypersensitive GLP-1R form | Potency, µM (series often up to 45.6 µM), usual class: activators | P43220 | 0.007% of 380,000 active
Target sequence (P43220 whole entry, looked up): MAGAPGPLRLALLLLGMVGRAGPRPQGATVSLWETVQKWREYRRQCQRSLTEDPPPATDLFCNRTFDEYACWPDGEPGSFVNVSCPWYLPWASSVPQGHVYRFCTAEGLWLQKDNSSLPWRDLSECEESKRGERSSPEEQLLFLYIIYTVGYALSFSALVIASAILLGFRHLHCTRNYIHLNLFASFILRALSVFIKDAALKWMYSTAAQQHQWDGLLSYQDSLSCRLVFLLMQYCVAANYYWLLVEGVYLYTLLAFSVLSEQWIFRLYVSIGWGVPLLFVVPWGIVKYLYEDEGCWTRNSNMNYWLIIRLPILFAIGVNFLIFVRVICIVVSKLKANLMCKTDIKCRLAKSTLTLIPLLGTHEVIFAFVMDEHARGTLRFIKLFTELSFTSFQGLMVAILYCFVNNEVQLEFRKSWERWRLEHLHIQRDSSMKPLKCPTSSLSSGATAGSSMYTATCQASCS
GLP1R inv ag: inverse agonists of human GLP-1 receptor. P43220. HEK293 GLP-1R CRE-luciferase, luminescence, 24 h; GLP-1R form is constitutively active. Potency, µM (doses to about 38.3 µM), actives largely listed as inhibitors. 1.6% of 410,000 active; further: nearly all actives have a fitted effect of over 55% in size
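Assay principle: reduced luminescence from a cAMP-responsive reporter in HEK293 cells co-expressing a constitutively active GLP-1R. Conditions: 24 hr compound incubation, 37 deg C, 5% CO2.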
Large screens that a line does not name were inactive; ! = a repeat was not active. Hits are enriched below; roughly 2.8% of the tested compounds scored in any of these assays. The call rests on the fitted dose curve; in most records, active means well fitted curve in the direction sought with a large enough effect; inconclusive means small, poorly fitted or top-dose-only effect, or another doubt; inactive means no such curve, though single readings can be large; an effect the other way counts as inactive or inconclusive.

Cc1cnc(C(=O)OCC(=O)c2ccc(F)c(F)c2)cn1	none
COc1cccc(S(=O)(=O)NCc2ccc(C(=O)N3CCN(c4ccccc4)CC3)cc2)c1	GLP1R inv ag inconclusive
CCOC(=O)C1=C(C)NC(C)=C(C(=O)OCC)C1c1ccc(O)cc1	none
CCOC(=O)c1c(-c2ccc(C)o2)csc1NC(=O)CN1CCOCC1	GLP1R inv ag inconclusive
Cc1cccc(NC(=O)c2c([N+](=O)[O-])c(C(C)(C)C)nn2C)c1	GLP1R inv ag 5µM
CN(C)CC#CCOC(c1ccccc1)c1ccccc1	GLP1R inv ag inconclusive
NC(=O)C(c1ccc(Br)cc1)c1ccc(C(=O)c2ccccc2)cc1 (centres undefined)	GLP1R inv ag 11µM
COC(=O)CCc1cccc(CCC(=O)OC)c1	none
COc1ccc(C(=O)Cc2ccccc2C(=O)O)cc1	none (no result: Mito fusion act)
Cc1ccc(S(=O)(=O)Oc2ccc(/C=C(/NC(=O)c3ccccc3)C(=O)NCCCC(=O)O)cc2)cc1	none
Cc1cccc(NC(=O)c2cn(-c3ccccc3)nc2-c2ccccc2)c1C	GLP1R inv ag 4.5µM (no result: Mito fusion act, BRCA1 expr up, GLP1R ag)
O=c1[nH]nc(Sc2ncnc3sccc23)n1CCc1ccccc1	HEK293 tox inconclusive, GLP1R inv ag 5.6µM
O=Cc1ccc(N2N=C(c3ccccc3)CC2c2ccccc2)cc1 (centres undefined)	Mito fusion act 8.9µM, GLP1R inv ag inconclusive
Cc1ccc(C(OCC(O)CNC(CO)C(O)c2ccc([N+](=O)[O-])cc2)c2ccccc2)cc1 (centres undefined)	GLP1R inv ag 8.91µM
COc1ccc(C(=O)Nc2nnc(-c3ccccc3)s2)cc1	BRCA1 expr up 7.08µM
O=C(NCC1CCCO1)c1cc2n(n1)C(C(F)(F)F)CC(c1ccc(Br)cc1)N2 (centres undefined)	GLP1R inv ag inconclusive
Cc1cccc(NC(=O)c2cccc(Cn3cc(Br)c([N+](=O)[O-])n3)c2)c1C	GLP1R inv ag 10µM
CC(Oc1ccccc1)C(=O)Nc1ccc(S(=O)(=O)N2CCCC2)cc1 (centres undefined)	none
Cc1cccc(/C=C/c2onc(C)c2S(=O)(=O)N2CCC(C(=O)N3CCCCCC3)CC2)c1	GLP1R inv ag 2.8µM
CCOc1ccccc1NC(=O)c1cc(S(=O)(=O)NC2CCCC2)ccc1F	GLP1R inv ag 6.31µM (no result: Mito fusion act, BRCA1 expr up, GLP1R ag)
Nc1n[nH]c(N)c1N=Nc1ccc2c(c1)OCO2	BRCA1 expr up 10µM
CCCCNC(=O)Cn1c2c(c(-c3ccccc3Cl)cc1=O)CCC2	none
O=C(C1CCN(Cc2ccc(Cl)cc2)CC1)N1CCN(C(c2ccccc2)c2ccccc2)CC1	HEK293 tox inconclusive, GLP1R inv ag 4µM
Cc1cccc(/C=C/c2onc(C)c2S(=O)(=O)N2CCC(C(=O)N3CCC(C)CC3)CC2)c1	GLP1R inv ag 2.8µM!
O=c1cc(NCCCO)c2ccccc2o1	none
Cc1ccc(C)c(-n2c(CCC(=O)O)ccc2-c2ccc(Cl)cc2)c1	GLP1R inv ag inconclusive (no result: Mito fusion act, BRCA1 expr up, GLP1R ag)
CCOC(=O)C1=CN(Cc2cccc(F)c2)S(=O)(=O)NC1c1ccc2ccccc2c1 (centres undefined)	GLP1R inv ag 13µM (no result: Mito fusion act)
CC(C)Oc1cccc(C(=O)NC(=S)Nc2cccnc2)c1	none
Nc1nc(CSC(=S)N2CCCCC2)nc(Nc2ccccc2)n1	HEK293 tox inconclusive, BRCA1 expr up 14µM
COc1ccc(CN2C(=O)CCC2(C)c2nnnn2-c2c(C)cccc2C)cc1OC (centres undefined)	none (no result: Mito fusion act)
CCCn1c(=N)n(CC(=O)c2ccc([N+](=O)[O-])cc2)c2ccccc21	none
Cc1ccc(S(=O)(=O)N(C)c2cc(S(=O)(=O)N3CCC(C)CC3)c(C)cc2C)cc1	GLP1R inv ag 13µM
CCOc1ccc(-c2[nH]ncc2-c2ccccc2)c(O)c1	GLP1R inv ag 10µM
CNC(=S)N/N=C(\C)c1ccc2c(c1)OCCO2	HEK293 tox inconclusive, GLP1R inv ag inconclusive
CC(=O)O/N=C(\N)c1ccc(-c2csnn2)cc1	BRCA1 expr up 11µM
N#Cc1cc(NC(=O)c2ccc(Cl)cc2)ccc1Sc1ccccc1	none (no result: Mito fusion act)
CCCn1cc(NC(=O)C2CC(c3cccc(Br)c3)=NO2)cn1 (centres undefined)	none
CN1CCN(c2nc(-c3ccc(Br)cc3)nnc2-c2ccccc2)CC1	GLP1R inv ag 8.91µM
Cc1cccc(S(=O)(=O)NC2CCCCCCC2)c1	GLP1R inv ag inconclusive
CC(O)CNCCCCOc1ccc(OCc2ccccc2)cc1 (centres undefined)	BRCA1 expr up inconclusive, GLP1R inv ag 14µM
CCCC1=Nc2cc(C(=O)NCCc3ccccc3)ccc2Sc2ccc(C)cc21	HEK293 tox inconclusive, GLP1R inv ag inconclusive (no result: Mito fusion act)
COc1ccc(-c2[nH]nc3c2C2(C(=O)N(CC(=O)O)c4ccccc42)C(C#N)=C(N)O3)cc1OC (centres undefined)	none
CC(=O)Nc1nc(COc2ccc3ccccc3c2)cs1	none
CSc1ccc(CN(C)C(=O)C2CCN(C(=O)Nc3ccccc3)CC2)cc1	none
O=C(Nc1cccc(Cc2ccccc2)c1)Nc1cccc2[nH]c([C@@H]3O[C@H](CO)[C@@H](O)[C@H](O)[C@H]3O)nc12	none (no result: Mito fusion act)
Nn1c(SCC(=O)N2CCCc3ccccc32)nncc1=O	none
Cc1ccc(C2=CC(c3ccc(Cl)cc3)n3nc(-c4ccc(C)cc4)nc3N2)cc1 (centres undefined)	GLP1R inv ag 2.2µM (no result: Mito fusion act, BRCA1 expr up, GLP1R ag)
CC(C)(C)c1nnc(SCC(=O)Nc2ccc(N3CCCCC3)cc2)n1N	BRCA1 expr up 4µM
CCC12CN(C(=O)c3ccc(OC)cc3)CC(CC)(CN(C(=O)c3ccc(OC)cc3)C1)C2=O	none
O=C(Nc1ccccc1-c1ccccc1)C1CCCC1	GLP1R inv ag inconclusive
Cc1nn(CCOc2ccccc2)c(=O)n1-c1c(F)cccc1F	BRCA1 expr up 5.6µM
COc1cccc(NC(=O)C2CCC(CNS(=O)(=O)c3csc(C(N)=O)c3)CC2)c1 (centres undefined)	none (no result: Mito fusion act, GLP1R ag)
NNc1ccc(Cl)nn1	HEK293 tox inconclusive, GLP1R inv ag 10µM
COc1ccc(CC(=O)Nc2ccc(S(=O)(=O)N(C)C3CCN(C)CC3)cc2)cc1	none
Cc1ccccc1OCc1n(CC(=O)OC2CC(C)CCC2C(C)C)c2ccccc2[n+]1C (centres undefined)	HEK293 tox inconclusive, GLP1R inv ag inconclusive
C=CCSc1nc2ccccc2c(=O)n1C1CCOC(C)(C)C1 (centres undefined)	GLP1R inv ag 10µM
O=[N+]([O-])c1cccc(S(=O)(=O)N2CCN(c3nc(-c4cccs4)nc4ccccc34)CC2)c1	none (no result: HEK293 tox, Mito fusion act, GLP1R ag, GLP1R inv ag)
O=C(Cn1nnc(-c2ccc3c(c2)OCO3)n1)Nc1ccccc1C(=O)O	BRCA1 expr up 11µM
C#CCN(C[C@@H]1[C@@H](OC(=O)NCc2ccco2)[C@@H](OC(=O)NCc2ccco2)Cn2c(=O)ccc(=O)n21)S(=O)(=O)c1ccc(C)cc1	HEK293 tox inconclusive, GLP1R inv ag 10µM (no result: Mito fusion act)
O=C(NCCC1=CCCCC1)c1cc(COc2ccc(F)cc2Cl)on1	GLP1R inv ag 5.01µM
O=C(NCCOc1cccc(Oc2ccccc2)c1)c1cc(-n2cnnc2)ccc1Cl	none
